Results filed as inconclusive are left out. Entries that show only a call come without a potency. Calls of active or inactive are those of the source. Calls come from the whole dose curve; as a rule, active = well fitted inhibition curve with a large enough effect; inconclusive = small, poorly fitted or top-dose-only effect; inactive = flat fitted curve, though single readings scatter.

The target in the assay is Phospholipid hydroperoxide glutathione peroxidase GPX4 (Homo sapiens) (UniProt P36969). Nature of the assay: Primary qHTS Assay for Inhibitors of Recombinant Selenoprotein Glutathione Peroxidase 4 (GPX4) (AID 1845192). Note: nearly all actives have a fitted effect of over 65% in size. The following applies: recombinant GPX4, GR-coupled NADPH fluorescence, 15 min; series mostly up to 50 µM. The text has this: Assay Provider: Elias S.J. Arner MD PhD.
Sequence of Phospholipid hydroperoxide glutathione peroxidase GPX4 (Homo sapiens) (P36969 whole entry, looked up): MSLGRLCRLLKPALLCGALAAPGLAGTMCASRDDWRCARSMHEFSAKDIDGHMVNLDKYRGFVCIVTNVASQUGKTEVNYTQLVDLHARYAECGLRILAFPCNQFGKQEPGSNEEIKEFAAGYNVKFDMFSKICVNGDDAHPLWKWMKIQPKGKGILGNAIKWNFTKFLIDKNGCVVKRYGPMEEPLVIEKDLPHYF
Department of Medical Biochemistry and Biophysics
Karolinska Institutet, Solna, Stockholm, Sweden
Selenoprotein glutathione peroxidases (GPX), like the ubiquitously expressed GPX1 and the ferroptosis modulator GPX4, enact their antioxidant activities by reducing hydroperoxides using glutathione. […] GPX1 and GPX4 inhibitors have thus shown promise as anti-cancer agents. Existing inhibitors are often promiscuous, or modulate GPX activity only indirectly, so novel direct inhibitors identified through screening against GPX1 and GPX4 could be valuable. Here, we developed optimized glutathione reductase (GR)-coupled GPX assays for the biochemical high-throughput screen (HTS) of almost 12,000 compounds with known mechanisms of action. Initial hits were triaged using a GR counter-screen, assessed for isoform specificity using a separate GPX2 assay, and were assessed for general selenocysteine-targeting activity using a thioredoxin reductase (TXNRD1) assay. With this suite of assays, we identified novel GPX1/GPX2- and GPX4-specific inhibitors and can here present a validated pipeline for future discovery research for selenoprotein-targeting agents.
SEQUENCE No. (e.g., 1, 2, 3, etc.); […] (e.g., Cells, Incubation, Reagent, etc.); VALUE; DESCRIPTION.
1; Reagent 1; 3 uL; 333.33 nM GPx4 enzyme or no enzyme control in 1536-well, black, solid Greiner assay plate.
2; Compound; 25 nL; Kalypsis pin tool (Wako USA) equipped with a 1536-well pin head.
3; Incubation; 30 min; room temperature.
4; Reagent 2; 1 uL; 500 nM GR, 5 mM GSH, 2.5 mM NADPH solution
5; Reagent 3; 1 uL; 2.5 mM CHP in 50% EtOH.
6; Detection; Fluorescence; ViewLux microplate reader, excitation 340 nm and emission 450 nm.
7; Incubation; 15 min; room temperature.
8; Detection; Fluorescence; ViewLux microplate reader, excitation 340 nm and emission 450 nm.
NOTES (numbers refer to Sequence numbers above)
1. 3 µL of 333.33 nM GPX4 and 0.016% BSA in assay buffer (50 mM Tris-HCl, 2 mM EDTA (pH 7.5), 150 mM NaCl) was added to columns 3-48 of 1536-well plates using a BioRAPTR Flying Reagent Dispenser (Let's Go Robotics (LGR), Carlsbad, CA). A no-enzyme control (0.01% BSA in TES assay buffer) was added to columns 1-2.
2. 25 nL, library and DMSO controls were added to each well with a pin tool (Kalypsys).
3. The assay plates were incubated for 30 minutes at room temperature.
4. 1 µL of master mix (500 nM glutathione reductase (GR), 5 mM reduced glutathione (GSH), 2.5 mM NADPH in assay buffer) was added.
5. 1 µL of cumene hydroperoxide (CHP) ([2.5 mM] in 50% EtOH) was then added within 5 minutes to initiate the reaction. Final concentrations were: 200 nM GPX4, 1 mM GSH, 0.5 mM CHP, 0.5 mM NADPH, 100 nM GR, 0.01% BSA.
6. Initial fluorescence readout (t=0) at 340/450 nm was measured using a ViewLux multimodal detector (PerkinElmer, Waltham, MA).
8. Endpoint fluorescence readout (t=15) at 340/450 nm was measured 15 min after room temperature incubation.
(qHTS replaces the single test concentration by a dilution series.)
On to `NC1CC1c1ccccc1` (stereo not given), for which the Potency entry is “inactive”.
Turning to `CSCC[C@@H](NC(=O)[C@@H](Cc1ccccc1)NC(=O)CNC(=O)CNC(=O)[C@@H](N)Cc1ccc(O)cc1)C(=O)O`, the Potency entry is “inactive”.
For `NCc1cc(=O)[nH]o1` the value was “inactive”; for `O=C(Cc1ccc(Cl)c(Cl)c1)N1CCCCC1CN1CCCC1` (stereo not given), “inactive”.
For `COC(=O)c1cncn1C(C)c1ccccc1` (stereo not given) the value was “inactive”; for `CCCN(CCC)[C@@H]1CCc2ccc(O)cc2C1`, “inactive”.
Under `CCc1c(C(=O)C(N)=O)c2c(OCC(=O)O)cccc2n1Cc1ccccc1` stands “inactive”; under `Cc1ccccc1-n1c(Cn2cnc3c(N)ncnc32)nc2cccc(C)c2c1=O`, “inactive”; under `NC(=NCCC[C@H](N)C(=O)O)N[N+](=O)[O-]`, “inactive”.
As to `NC(=O)CN1CC(O)CC1=O` (stereo not given), the Potency entry is “inactive”.
For `C1CCC(NC2CCCCC2)CC1` the value was “inactive”; for `C[C@](O)(COc1ccc(C#N)cc1)C(=O)Nc1ccc(C#N)c(C(F)(F)F)c1`, “inactive”; for `CCNC(=O)C[C@@H]1N=C(c2ccc(Cl)cc2)c2cc(OC)ccc2-n2c(C)nnc21`, “inactive”.
On to `C[C@]12N[C@H](Cc3ccccc31)c1ccccc12`, for which the Potency result is “inactive”.
In the case of `COC(=O)[C@@H](N)CCCN=C(N)N[N+](=O)[O-]`, the Potency entry was “inactive”.
As to `COCC1(CO)C(=O)C2CCN1CC2` (stereo not given), the Potency entry was “inactive”.
Under `CCCN1CCO[C@@H]2c3cc(O)ccc3OC[C@H]21` stands “inactive”.
Under `O=C(O)[C@@H]1CCN1` stands “inactive”; under `CC[N+]1(CCOC(=O)C(O)(c2ccccc2)c2ccccc2)CCCCC1`, “inactive”; under `CN(C)NC(=O)CCC(=O)O`, “inactive”.
Under `Cc1[nH]nc2ccc(-c3cncc(OC[C@@H](N)Cc4c[nH]c5ccccc45)c3)cc12` stands “inactive”; under `NC(CCP(=O)(O)O)C(=O)O` (stereo not given), “inactive”.
`CCCCCCCCCCCCCCCC[N+](C)(C)C`: the Potency entry was “inactive”.
As to `C[N+]1(C)C2CCC1CC(OC(=O)C(CO)c1ccccc1)C2` (stereo not given), the Potency result is “inactive”.
Under `CC(=O)[C@H]1CCC2C3CC[C@H]4C[C@H](O)CC[C@]4(C)C3CC[C@@]21C` (stereo not given in full) stands “inactive”; under `CN1CCN(c2ccc([N+](=O)[O-])c3no[n+]([O-])c23)CC1`, “inactive”; under `CC(N[C@H]1C[C@H]1c1ccccc1)c1ccc2c(c1)OCCO2` (stereo not given in full), “inactive”.
Consider `CC1=NN=C(c2ccc(N)cc2)c2cc3c(cc2C1)OCO3`, for which the Potency entry is “inactive”.
For `C[C@@H](N)Cc1cnc[nH]1` the value was “inactive”; for `CC(C)NC(C)Cc1ccc(I)cc1` (stereo not given), “inactive”; for `O=c1[nH]c2ccc(Cl)cc2c(N[C@@H]2CN3CCC2CC3)c1-c1nc2ccccc2[nH]1`, “inactive”.
Under `C[C@@H]1O[C@H](C[N+](C)(C)C)C[C@H]1O` stands “inactive”.
Under `CCN1CCN(C(=O)Cc2ccc(Nc3ncc(F)c(Nc4ccc(C(=O)Nc5ccccc5Cl)cc4)n3)cc2)CC1` stands “inactive”.
Consider `O=c1cccc2n1CC1CNC[C@H]2C1`, for which the Potency result was “inactive”.
Under `O=[N+]([O-])/N=C1\NCCN1Cc1ccc(Cl)nc1` stands “inactive”.
Under `c1ccc(C2(c3ccccc3)CC2C2=NCCN2)cc1` (stereo not given) stands “inactive”.
Under `CCCC[N+]1(C)[C@H]2CC(OC(=O)[C@H](CO)c3ccccc3)C[C@H]1[C@H]1O[C@H]12` (stereo not given in full) stands “inactive”.
`c1ccc2c(CN3CCNCC3)cccc2c1`: the Potency entry was “inactive”.
Under `COC1=C[C@@H]2[C@@H]3Cc4ccc(OC)c(O)c4[C@]2(CCN3C)CC1=O` stands “inactive”; under `COc1ccc(N(C(=O)Oc2c(C)cccc2C)c2ccnc(Nc3ccc(N4CCN(C)CC4)cc3)n2)c(OC)c1`, “inactive”.
